Bioassay records (PubChem BioAssay)
IL-1B inflam inh: inflammasome signaling inhibition, IL-1 beta readout; 360,000 tested, 4.7% active; activity change, % at 57.5 µM; AID 743279; THP-1 LPS/ATP IL-1B secretion, AlphaLISA, 16 h; stronger effect = lower value; in the data active = activity change below about -50%; inconclusive = mostly about -30% to -49%
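THP-1 cells pretreated 1 hr with compounds (up to 57.5 uM final), then stimulated with LPS (250 ng/mL final) plus ATP (1.25 mM final); secreted IL-1B measured by AlphaLISA after 16 hr, decreased signal indicating inhibition.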
TDP1 cell CPT: DT40-hTDP1 cell growth loss with CPT | chicken DT40 Tdp1-/-;hTDP1 cells + 20 nM CPT, ATP luminescence, 48 h | Potency, µM (doses to about 46.2 µM), inactives show at the top dose activity change, negative = growth inhibition, actives largely listed as inhibitors | 420,000 tested, 12% active; also: potency is read from the fitted curve at half-maximal effect; nearly all actives have a fitted effect of over 55% in size
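Cell growth measured by CellTiter-Glo luminescence after a minimum 48 h, 37 C compound exposure with 20 nM CPT in Tdp1-knockout DT40 cells stably expressing hTDP1, seeded 400/well; qHTS titration format.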
HT1080 IDH1KD tx: HT-1080 IDH1 knockdown cell toxicity (counter line); 360,000 tested, 2% active; AID 686971; Potency, µM (highest dose often 46.1 µM), without a hit: at the top dose activity, negative = toxicity, hits mostly cytotoxic; HT-1080 IDH1 knockdown viability, ATP luminescence, 48 h;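 also: potency is read from the fitted curve at half-maximal effect; 0% = DMSO wells and -100% = cell-free medium wells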
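Viability of IDH1-knockdown HT-1080 fibrosarcoma cells was assessed by CellTiter-Glo after 48 h at 37 °C with titrated compound; concentration-effect curves were classified by fit quality and response size.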
HT1080NT lethal: kills 2HG-producing HT-1080-NT fibrosarcoma cells. HT-1080-NT fibrosarcoma viability, CellTiter-Glo ATP luminescence, 48 h. Potency, µM (series often up to 46.1 µM), inactives show at the top dose activity, negative = less viability, usual class: cytotoxic. 360,000 tested, 1.6% active. AID 686970;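 also: NT is the 2HG producing partner of a matched IDH1 knockdown line; potency is read from the fitted curve at half-maximal effect; 0% = DMSO-treated cells and -100% = media-only wells without cells; nearly all actives have a fitted effect of over 55% in size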
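Viability of the 2HG-overproducing fibrosarcoma line after 48 hours of compound exposure at 37 degrees C was determined by luminescence with CellTiter-Glo, and concentration-effect curves were then fitted and categorized.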
DT40 TDP1 no CPT: qHTS for Inhibitors of human tyrosyl-DNA phosphodiesterase 1 (TDP1): qHTS in cells in absence of CPT; DT40 Tdp1-/- hTDP1 cells, no CPT, ATP luminescence, 48 h; Potency, µM (titrated, usually from 46.2 µM), without a hit: top-dose activity change, negative = growth inhibition, usual class: inhibitors; 420,000 tested, 15% active; also: potency is read from the fitted curve at half-maximal effect; nearly all actives have a fitted effect of over 55% in size
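No-CPT arm: Tdp1-/-;hTDP1 DT40 cells (400/well) plus compounds, incubated ≥48 hr at 37 °C. Readout CellTiter-Glo luminescence.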
An asterisk follows results filed as active; ? = inconclusive; · = no result shown. The list is not random: actives were taken first. Their share in the collection is about 19%. Unless noted, calls follow the shape of the dose curve; as a rule, active = well fitted curve in the direction sought with a large enough effect; inconclusive = small, poorly fitted or top-dose-only effect, or another doubt; inactive = no such curve, though single readings can be large; an effect the other way counts as inactive or inconclusive. Unless noted, % is scaled to controls: 0 for no effect and ±100 for the full control effect.

SMILES	IL-1B inflam inh	TDP1 cell CPT	HT1080 IDH1KD tx	HT1080NT lethal	DT40 TDP1 no CPT
COc1cccc(C(O)c2nc(-c3ccccc3)cs2)c1 (stereo not drawn)	-5	?	-13%	-3%	16µM*
O=C1c2ccccc2-c2onc3c(N4CCN(CCO)CC4)cc(N4CCN(C(=O)c5ccco5)CC4)c1c23	?	?	?	?	15µM*
COc1cccc(NC(=O)CCc2nc(-c3ccccc3F)no2)c1	-2	?	-1%	-23%	?
CCN(CC(=O)NCc1cccs1)C(=O)c1ccc(-c2cccc(C(F)(F)F)c2)o1	-80*	?	?	?	?
CN(C)c1ccc(C(CNS(=O)(=O)c2ccc([N+](=O)[O-])cc2)N2CCOCC2)cc1 (stereo not drawn)	-16	-18%	6%	11%	-18%
COc1cc(NCc2ccccc2)c2ncn(C(C)C)c2c1	-29	?	1%	0%	-28%
O=C(CCCCCBr)N1CCC(CC2CC(c3ccc(Cl)cc3)=NO2)(C(=O)NCC2CCCCC2)CC1 (stereo not drawn)	-19	-29%	0%	0%	?
Cc1ccc(-n2nc3c(=O)n(CCCC(=O)NCc4cccc(F)c4)nc(C)c3c2C)cc1	-3	?	-14%	-7%	15µM*
CCOC(=O)C1(CCOc2ccccc2)CCN(Cc2ccc(F)c(OC)c2)CC1	-88*	?	?	?	6.5µM*
CN=C1C=CC(=C(c2ccc(N(C)C)cc2)c2ccc(N(C)C)cc2)C=C1	·	0.21µM*	·	·	0.21µM*
CCc1ccc(N=CC23c4ccccc4C(c4ccccc42)C2C(=O)N(c4ccc(OC)cc4)C(=O)C23)cc1 (stereo not drawn)	-15	?	?	?	18µM*
Cc1ccc2nc(SCC(=O)N3c4ccccc4CC3C)c(C)cc2c1 (stereo not drawn)	-11	23µM*	1%	3%	15µM*
COc1ccc(-c2cc3nc(NCCCN(C)C)n(C)c(=O)c3s2)c(C)c1	-21	?	-29%	?	?
Cn1c(=O)c(=O)n(C)c2cc(N3CCOCC3)c(NS(=O)(=O)c3ccc([N+](=O)[O-])cc3)cc21	13	?	5%	2%	21%
O=C(CC1CC2CCC1C2)OCC(=O)c1c[nH]c2ccccc12 (stereo not drawn)	14	-26%	-23%	-17%	-23%
Cc1cc(C(=O)CSc2nnnn2-c2ccc(O)cc2)c(C)n1Cc1ccc2c(c1)OCO2	-8	?	-5%	-1%	?
CS(=O)(=O)N1CCN(C(=O)c2cc(-c3ccccc3)nc3ccccc23)CC1	9	?	1%	-2%	-21%
OCCC1CN(Cc2nc(-c3ccc(F)cc3)cs2)CCN1CCc1ccccc1 (stereo not drawn)	-10	?	-16%	-8%	?
CCOC(=O)N1CCC(NC(=O)c2cc(COc3ccccc3SC)on2)CC1	-22	3.7µM*	?	3%	1.5µM*
Cc1ccc(NC(=S)NCCSc2ccc(Cl)cc2)cc1	-91*	-27%	?	-18%	?
CCOC(=O)N(C)c1c(CC)nc2c(OCCC3CCCCC3)cccn12	-77*	?	?	?	16µM*
Cc1ccc2nc(-c3ccc(NC(=O)CSc4nccc(=O)[nH]4)cc3)sc2c1	-6	1%	-20%	-7%	6%
CCOC(=O)c1c(-c2ccccc2)oc2ccc(N(C(C)=O)S(=O)(=O)c3ccc(CC)cc3)cc12	·	16µM*	·	·	5.8µM*
Cc1cc(C)c2nc(SCC(=O)NCCN3C(=O)CSC3=O)cc(C)c2c1	-8	?	-5%	1%	?
COC(=O)C1CCN(c2nc3ccccc3nc2C(C#N)C(=O)OCC(C)C)CC1 (stereo not drawn)	-4	23µM*	7%	13%	12µM*
SMILES	IL-1B inflam inh	TDP1 cell CPT	HT1080 IDH1KD tx	HT1080NT lethal	DT40 TDP1 no CPT
COc1ccc2c(c1)Sc1ccccc1N2CCN(C)C	?	?	-30%	-28%	-23%
CNC(=O)c1c[nH]c2ccc(S(=O)(=O)Nc3cccc(SC)c3)cc2c1=O	-16	-14%	?	?	0%
Cc1cnc(CNc2ccnc(-c3ccccc3C)n2)cn1	·	10%	·	·	-6%
CC(=O)c1sc2c(c1OC(=O)c1ccc(Cl)cc1Cl)c(=O)n(-c1ccccc1)c(=S)n2-c1ccccc1	-60*	?	2.6µM*	1.5µM*	21µM*
COCCNC(=O)c1ccc(CSc2nc3ccncc3n2Cc2ccccc2)cc1	·	-3%	·	·	-24%
CCc1nc2c(OCc3cccc(OC)c3)cccn2c1N(C)C(=O)c1ccc(OC)cc1	-30	?	-1%	5%	16µM*
Cc1nn(Cc2c(F)c(F)c(F)c(F)c2F)c(C)c1NC(=O)c1ccc(COc2ccccc2Cl)cc1	6	?	16%	21%	1.5µM*
C=CCOC(=O)c1[nH]c2c(c1C)C(=O)CC(c1cc(OC)c(OC)c(OC)c1)C2 (stereo not drawn)	?	21µM*	-13%	-2%	7.3µM*
CC(=O)Nc1cccc(-c2ccnc3c2CC(C)(C(=O)Nc2ccc4c(c2)OCO4)O3)c1 (stereo not drawn)	44	0.65µM*	?	?	0.65µM*
O=C(COc1ccccc1[N+](=O)[O-])N(Cc1ccco1)C1CCS(=O)(=O)C1 (stereo not drawn)	0	0%	12%	14%	17%
CCC(C)Sc1cccc(-c2nc3ccccn3c2NCc2ccccc2)c1 (stereo not drawn)	?	?	-7%	-20%	?
Cc1ccc(C(=O)O/N=C(\N)Cc2cccs2)c(Cl)c1	?	?	-22%	?	-16%
CCc1ccc(C2=NNC(=Nc3cccc(S(=O)(=O)N(C)C)c3)SC2)cc1	-70*	21µM*	?	21µM*	18µM*
COCOCCn1cc(CN2CCS(=O)(=O)N(Cc3ccc(-c4ccc(Cl)c(Cl)c4)cc3)C(C(C)C)C2=O)nn1 (stereo not drawn)	-28	2.3µM*	?	?	2.3µM*
COc1ccc(OC(=O)c2cnc3n(c2=O)CCS3)cc1	-1	-10%	7%	22%	-16%
Fc1ccc(NC(=S)N2CCN(c3ncccn3)CC2)cc1	-3	-1%	7%	4%	-4%
O=C(Nc1ccc(N2CCN(C(=O)c3ccco3)CC2)cc1)c1cccs1	-52*	?	21%	22%	-29%
Cc1c(C(=O)Nc2ccc(F)cc2)oc2ccc(S(=O)(=O)N3CCC4(CC3)OCCO4)cc12	0	16µM*	-18%	?	22µM*
Cc1ccc(-n2cnc(N)c2C(=O)c2cccc([N+](=O)[O-])c2)cc1	·	?	-14%	-18%	29µM*
Cc1nnc(SCc2ccccc2CSc2nnc(C)s2)s1	5	-28%	0%	-2%	?
O=C(Nc1ccc(F)c(Cl)c1)C1CCCN(c2ncnc3onc(-c4ccc(F)cc4)c23)C1 (stereo not drawn)	·	-80%	·	·	15µM*
COc1ccc(-c2nc(CN3CCN(Cc4cccc(F)c4)CC3)c(C)o2)cc1	?	?	-14%	-3%	?
O=C(NC(c1ccccc1)C(Cl)(Cl)Cl)c1ccccc1 (stereo not drawn)	-10	21µM*	-10%	-2%	21µM*
OCC1OC(c2ccc(OCc3ccccc3)cc2OCc2ccccc2)C(O)C1O (stereo not drawn)	?	10µM*	-5%	-10%	9.2µM*
